# According to PubChem BioAssay AID1053180 (Broad Institute, 2014):
# About 20 (0.2%) of roughly 9,600 compounds were called active.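 Rule for the calls: active = highest normalized replicate activity of 15 or more, or at least half the replicates reach 15 or more; inactive = neither condition met.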 The list comes from a sample in which actives are over-represented; it also holds similar structures and randomly drawn compounds.
# Experiment: activators of Pax4 gene expression, primary screen, RT-PCR, mouse alpha TC1 cells, single point (AID 1053180);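 note: Pax4 Ct normalized to GAPDH with activation seen as lower delta delta Ct; plate controls were plate neutral control wells for no effect and Pax4 plasmid positive control for full effect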
# Conditions: Pax4 mRNA qPCR, 6 days, at 10 µM, stronger effect = higher value, 100% = Pax4 plasmid added at qPCR
row,SMILES,activation
1,COc1ccc2c3c([nH]c2c1)[C@@H](CO)NCC31CN(Cc2cc(F)ccc2F)C1,0.0025% (inactive)
2,CCCN1C[C@H](C)[C@H](OC)CN(C)C(=O)c2ccc(NS(=O)(=O)c3cn(C)cn3)cc2OC[C@@H]1C,0.0005% (inactive)
3,C[C@@H]1CN([C@H](C)CO)C(=O)c2cc(NS(=O)(=O)c3ccccc3)ccc2O[C@@H](C)CCCCO[C@@H]1CN(C)C(=O)C1CCCCC1,-0.001% (inactive)
4,C[C@@H]1CCCCO[C@@H](CN(C)CC2CCCCC2)[C@H](C)CN([C@H](C)CO)C(=O)c2cc(NS(C)(=O)=O)ccc2O1,-0.001% (inactive)
5,CC(=O)N1[C@@H]2Cn3c(ccc(-c4cccnc4)c3=O)[C@H]1[C@@H](C(=O)NC1Cc3ccccc3C1)[C@@H]2CO,0% (inactive)
6,O=C(c1cccc(F)c1)N1CC(=O)N2[C@@H](CO)[C@H](c3ccc(C4=CCCCC4)cc3)[C@@H]2C1,0.025% (inactive)
7,O=C(C[C@@H]1CC[C@@H]2[C@H](COC[C@@H](O)CN2Cc2cc(F)ccc2F)O1)NCc1ccc(Oc2ccccc2)cc1,0.098% (inactive)
8,O=C(Nc1ccc2c(c1)[C@@H]1C[C@@H](CC(=O)N3CCCCC3)O[C@H](CO)[C@@H]1O2)NC1CCCCC1,0.012% (inactive)
9,COc1cccc(-c2cccc(-c3nc(C(=O)O)cc4c3[C@@H](CCO)N(S(=O)C(C)(C)C)C4)c2)c1 (stereo not given in full),0% (inactive)
10,C[C@H](NC(=O)C[C@H]1C=C[C@@H](NC(=O)c2cccnc2)[C@H](CO)O1)c1ccccc1,0.0005% (inactive)
11,COc1ccccc1S(=O)(=O)N(C)C[C@@H]1OCc2cn(nn2)CCCC(=O)N([C@H](C)CO)C[C@H]1C,0.001% (inactive)
12,CN(C)C(=O)c1ccc(-c2ccc([C@H]3[C@H](C#N)N(C(=O)C4CC4)[C@H]3CO)cc2)cc1,0.0005% (inactive)
13,COCC(=O)Nc1ccc2c(c1)OC[C@H](C)N(C)C[C@H](C)[C@H](OC)CN(C)C2=O,0% (inactive)
14,CN1C(=O)c2cc(NC(=O)c3cnccn3)ccc2OC[C@@H]2O[C@H](CC(=O)NCC3CCCCC3)CC[C@@H]21,0.05% (inactive)
15,C[C@@H]1CN([C@@H](C)CO)C(=O)c2ccccc2-c2ccccc2CO[C@@H]1CN(C)C(=O)NC1CCCCC1,-0.0015% (inactive)
16,CO[C@H]1CC[C@@H]2CCOc3c(C#N)cccc3C(=O)N(C)C[C@@H](OC)[C@@H](C)C(=O)N(C)C[C@H]1O2,-0.0005% (inactive)
17,C[C@H](CO)N1C[C@H](C)[C@H](CN(C)Cc2ccc3c(c2)OCO3)Oc2ccc(NS(=O)(=O)c3cn(C)cn3)cc2CC1=O,0.004% (inactive)
18,Cc1nc(N2[C@@H](C#N)[C@@H](c3ccccc3)[C@@H]2CO)sc1C,0.0005% (inactive)
19,C[C@@H]1CNC(=O)[C@H](Cc2ccc(C(F)(F)F)cc2)CCn2nncc2COC1,0.259% (inactive)
20,C/C=C/c1ccc([C@H]2[C@@H](CO)N3C(=O)CN(Cc4ccc(F)cc4)C[C@H]23)cc1,0% (inactive)

row,SMILES,activation
1,O=C(C[C@@H]1C[C@@H]2c3cc(NC(=O)c4ccc5c(c4)OCO5)ccc3O[C@@H]2[C@H](CO)O1)NCCN1CCCCC1,-0.001% (inactive)
2,N#C[C@@H]1N[C@@H](CO)[C@@H]1c1ccc(C#CC2CCCCC2)cc1,0.001% (inactive)
3,C[C@@H]1CN([C@H](C)CO)C(=O)CCCn2nncc2CO[C@@H]1CN(C)Cc1ccccc1C(=O)O,-0.0005% (inactive)
4,O=C(C[C@@H]1C[C@@H]2c3cc(NS(=O)(=O)c4ccccc4)ccc3O[C@@H]2[C@H](CO)O1)NCC(F)(F)F,0.001% (inactive)
5,CC(C)CN(C[C@H]1N[C@H](CO)[C@@H]1c1ccccc1)C(=O)C1CCCCC1,0% (inactive)
6,CO[C@H](CN(C)C(=O)C1CCOCC1)[C@@H](C)CN(C(=O)Nc1ccc(C(F)(F)F)cc1)[C@@H](C)CO,0.0085% (inactive)
7,CN(C)C(=O)c1ccc(-c2ccc(C3[C@@H]4CN(Cc5ccccc5Cl)C[C@H]3N4)cc2)cc1 (stereo not given in full),0.0085% (inactive)
8,O=C(CC1CC1)N1CC[C@@H]2[C@H]1c1cc(-c3ccc(F)cc3)ccc1N[C@@H]2CO,0.0045% (inactive)
9,CO[C@@H](CN(C)Cc1cc(F)ccc1F)[C@@H](C)CN(C(=O)Nc1ccc(C(F)(F)F)cc1)[C@H](C)CO,19.2% (active)
10,CCCC(=O)N1CC2(C1)CN(C(=O)c1ccc(F)cc1)[C@H](CO)c1[nH]c3cc(OC)ccc3c12,0.003% (inactive)
11,N#C[C@@H]1[C@H](c2ccccc2C2=CCCCC2)[C@H](CO)N1C(=O)CN1CCOCC1,0% (inactive)
12,O=C(C1CCOCC1)N1CC(=O)N2[C@H](CO)[C@@H](c3ccc(/C=C/c4ccccc4)cc3)[C@H]2C1,0.002% (inactive)
13,CC(C)CC#Cc1ccc([C@H]2[C@@H](CO)N3CCCCN(C(=O)Nc4ccccc4)C[C@@H]23)cc1,0.0025% (inactive)
14,CN(C)C(=O)c1ccc(-c2ccc([C@@H]3[C@@H](CO)N4C(=O)CN(C(=O)CC5CC5)C[C@H]34)cc2)cc1,0.005% (inactive)
15,O=C(O)[C@H]1[C@H](CO)[C@H]2Cn3c(ccc(-c4cccc(F)c4)c3=O)[C@H]2N1C(=O)c1ccccn1,0.0005% (inactive)
16,O=C(C[C@H]1C[C@H]2c3cc(NS(=O)(=O)c4ccccc4)ccc3O[C@H]2[C@H](CO)O1)N1CCOCC1,0.0015% (inactive)
17,COc1ccc(S(=O)(=O)Nc2ccc3c(c2)CC(=O)N([C@H](C)CO)C[C@@H](C)[C@H](CN(C)Cc2ccc(C(=O)Nc4ccccc4N)cc2)O3)cc1,0.03% (inactive)
18,N#C[C@@H]1[C@@H](c2ccccc2-c2ccccc2F)[C@H](CO)N1C(=O)Cc1ccccc1,0.001% (inactive)
19,CN(C)C(=O)c1cccc(-c2ccc([C@@H]3[C@@H](CO)N4CCCCN(CC5CCOCC5)C[C@@H]34)cc2)c1,0.001% (inactive)
20,Cc1nn(C)cc1NC(=O)C[C@@H]1CC[C@@H]2[C@H](COc3ccc(NC(=O)c4cccc(F)c4)cc3C(=O)N2C)O1,0.0015% (inactive)
